Laboratory results: PubChem BioAssay (NCI)
Several values for one entry are separate records, joined by “and”; a condition that tells them apart may be missing. Equal entries are not always repeated. This is part of a sample that, as a whole, favours compounds with a hit. Of some 79,000 tested, about 15% had one in any assay. Unmarked numbers belong to inactive results. Activity calls are given as the source filed them. Rule as the data show it: active = growth inhibition above about 70%; inactive = the rest.

Key:
[1] = NCI Yeast Anticancer Drug Screen. Data for the rad50 strain (AID 155);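 also: 0% = growth of vehicle-only cultures of the same strain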; details: S. cerevisiae rad50 strain growth inhibition; at 50.0 µM; stronger effect = higher value
How it was run: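 Genetically altered yeast (DNA repair pathway); compound treatment; growth inhibition vs vehicle ctrl.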

[2] = NCI Yeast Anticancer Drug Screen. Data for the mec2-1 strain (AID 157); details: S. cerevisiae mec2-1 strain, at 50.0 µM, stronger effect = higher value
How it was run: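 Using mec2-1 yeast: add compound, measure growth, express inhibition versus vehicle-treated cultures.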

[3] = NCI Yeast Anticancer Drug Screen. Data for the sgs1 mgt1 strain (AID 161);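 also: 0% = growth of cultures given vehicle only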; details: S. cerevisiae sgs1 mgt1 strain, at 50.0 µM, stronger effect = higher value
How it was run: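 Percent growth inhibition was derived by comparing compound-exposed mutant yeast with vehicle-exposed cultures. The strain carries alterations in DNA damage repair.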

[4] = NCI Yeast Anticancer Drug Screen. Data for the cln2 rad14 strain (AID 165);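 also: 0% = growth equal to vehicle treated cultures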; details: S. cerevisiae cln2 rad14 strain, at 50.0 µM, stronger effect = higher value
How it was run: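 Yeast strain cln2 rad14, bearing defects in cell cycle control and DNA repair, serves as the test system; values reflect growth inhibition compared with vehicle.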

[5] = NCI Yeast Anticancer Drug Screen. Data for the bub3 strain (AID 167); details: S. cerevisiae bub3 mutant strain, at 50.0 µM, stronger effect = higher value
How it was run: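 Yeast carrying a defined mutation is treated with each compound, and growth is compared with that of vehicle-exposed cells to give inhibition.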

[6] = NCI Yeast Anticancer Drug Screen. Data for the mlh1 rad18 strain (AID 175); details: S. cerevisiae mlh1 rad18 strain growth inhibition; at 50.0 µM; stronger effect = higher value
How it was run: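 Steps: expose repair-defective yeast to compound; measure growth; express inhibition against vehicle-treated controls.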

SMILES | growth inhibition [1] | growth inhibition [2] | growth inhibition [3] | growth inhibition [4] | growth inhibition [5] | growth inhibition [6]
c1ccc(CN2CCNCC2)cc1 | -8.35% | -14.4% | 1.9% | -14.1% | 4.9% | -9.7%
C[n+]1cccc(C2CCC[N+]2(C)C)c1 (stereo not given) | 4.4% | 7.85% | 8.15% | -10.9% | -9% | -4.6%
COC1C(=[N+]=[N-])C(=O)NC(=O)N1C (stereo not given) | 21% | -3.4% | 34.9% | -7.65% | 20.3% | 20.5%
O=C(CF)[O][Sb]([O]C(=O)CF)([c]1ccccc1)([c]1ccccc1)[c]1ccccc1 | 9.8% | 19.9% | 23.8% | -18.6% | 16.2% | 33.8%
Cc1cccc(NC(=O)C(=O)C2C(=O)NC(=O)NC2=O)c1C | 0.7% | 13.8% | -14% | 7.25% | 20.2% | 12.2%
Cc1ccccc1[N+](=O)[O-] | 19.1% | 13.6% | 2.5% | 9.45% | -10.1% | -3.3%
CCOC(=O)Oc1c(Cl)cc(S(=O)(=O)F)cc1Cl | 99.6% (active) | 99.8% (active) | 99.6% (active) | 99.5% (active) | 99.7% (active) | 99.5% (active)
C[C@]12C=CC(=O)NC[C@@H]1CC[C@@H]1[C@@H]2CC[C@]2(C)[C@@H](OC(=O)COc3ccc(N(CCCl)CCCl)cc3)CC[C@@H]12 | 18.1% | 5.05% | 8.1% | 1.2% | 3.05% | -7.65%
CCOP(O)(=S)OCC.[Yb] | 22.4% | -2.45% | -1.1% | -22.7% | -1.35% | -7.4%
O=Cc1ccccc1O | 28.8% | -2.25% | 12.4% | -10.4% | -6.05% | 5.6%
O=c1[nH]c2ccc([As](=O)(O)O)cc2[nH]1 | -8.7% | -1.1% | -0.95% | -5.2% | 13.7% | 8.55%
O=[As](O)(O)c1ccc2nc3cc([As](=O)(O)O)ccc3nc2c1 | -11.1% | -3% | -20.4% | 3.8% | 2.35% | -30.9%
O=[N+]([O-])c1ccc(CCBr)cc1 | 28.8% and 30.2% | 1.25% and 37.6% | 13.4% and 34% | 17.1% and 11.8% | 36.3% and 3.2% | 17.6% and -2.15%
CC[As](CC)SCC1OC(OC(C)=O)C(OC(C)=O)C(OC(C)=O)C1OC(C)=O (stereo not given) | 99.1% (active) | 98.5% (active) | 68.2% | 99.5% (active) | 65.8% | 98.9% (active)
Cc1cccc2c(=O)c([Se]c3coc4c(C)cccc4c3=O)coc12 | -12.4% | -15.2% | -48.2% | -5.8% | -13.2% | -30.1%
O=P1(N(CCCl)CCCl)Oc2c(Cl)cc(Cl)c(Cl)c2Cc2c(Cl)c(Cl)cc(Cl)c2O1 | -15.1% | -31.7% | 2.85% | 0.25% | -14.2% | -10.7%
NC(Cc1cccc(F)c1)c1nn[nH]n1 (stereo not given) | -7.6% | 2.35% | -0.1% | -22.8% | 1.65% | -0.7%
O=[N+]([O-])c1ccc(Cl)c([N+](=O)[O-])c1 | 99.2% (active) | 98.5% (active) | 99.2% (active) | 96.3% (active) | 98.7% (active) | 99.2% (active)
COCC#CCN(C)C | -7.75% | -8.3% | -13.8% | 2.85% | 9.95% | -9.4%
COc1ccc2c(c1OC)C[C@@H]1c3c(cc4c(c3-2)OCO4)CCN1C | 21.2% | -30.2% | -23.6% | -14.6% | -0.6% | -56.5%
